# MCL1-BIM inh: inhibitors of human MCL1 binding to BIM-BH3 peptide; actives 0.68% (n = 320,000); Q07820; GST-MCL1 / FITC-Bim-BH3 fluorescence polarization; inhibition, % at 10.9 µM; AID 2057;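 active = inhibition above the mean inhibition of all tested compounds plus 3 SD, set per campaign, cut at about 40% in these data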;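 note: higher means more loss of mP so more displacement of Bim peptide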
# Keap1 Nrf2 FP: inhibitors of human Keap1-Nrf2 protein-protein interaction; Keap1 Kelch-Nrf2 peptide fluorescence polarization, 1536-well; inhibition, % at 9.4 µM; actives 0.15% (n = 340,000); AID 504523; in the data active = inhibition above about 12%;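 note: human Keap1 Kelch domain with fluorescein labeled Nrf2 9mer peptide probe; higher means more block of Keap1 binding to Nrf2 peptide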
# E coli Lon inh: inhibitors of E. coli Lon protease | inhibition, % at 7.94 µM | P0A9M0 | purified E. coli Lon protease, fluorescence polarization | actives 0.42% (n = 360,000) | AID 602123; in the data active = inhibition above about 13%, passing the limit was not always enough
# Target sequence (P0A9M0 whole entry, looked up): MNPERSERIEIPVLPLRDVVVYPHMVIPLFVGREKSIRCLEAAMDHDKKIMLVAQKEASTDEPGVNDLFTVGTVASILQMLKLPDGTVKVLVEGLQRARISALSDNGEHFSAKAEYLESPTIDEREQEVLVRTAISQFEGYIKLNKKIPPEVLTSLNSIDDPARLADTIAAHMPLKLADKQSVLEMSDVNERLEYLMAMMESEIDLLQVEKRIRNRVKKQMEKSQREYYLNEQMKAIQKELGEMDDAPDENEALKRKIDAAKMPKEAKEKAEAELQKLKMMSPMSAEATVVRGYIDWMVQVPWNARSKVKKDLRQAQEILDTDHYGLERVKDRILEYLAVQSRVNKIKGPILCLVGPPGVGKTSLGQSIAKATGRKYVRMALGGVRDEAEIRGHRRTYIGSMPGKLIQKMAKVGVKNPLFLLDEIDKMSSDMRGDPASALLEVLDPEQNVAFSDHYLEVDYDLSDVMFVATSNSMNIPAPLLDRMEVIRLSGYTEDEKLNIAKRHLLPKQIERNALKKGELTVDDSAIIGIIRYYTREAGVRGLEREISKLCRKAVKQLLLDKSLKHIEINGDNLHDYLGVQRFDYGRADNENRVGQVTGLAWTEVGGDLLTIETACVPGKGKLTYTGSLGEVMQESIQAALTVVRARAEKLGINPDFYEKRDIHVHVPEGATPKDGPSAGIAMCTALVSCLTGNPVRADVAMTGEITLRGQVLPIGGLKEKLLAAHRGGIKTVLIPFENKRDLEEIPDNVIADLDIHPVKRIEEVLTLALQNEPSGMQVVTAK
# C-LANA FP: blocks KSHV LANA C-terminal domain binding to DNA. actives 0.078% (n = 340,000). inhibition, % at 9 µM. MBP-C-LANA/FAM-LBS DNA binding, fluorescence polarization;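 active = highest replicate inhibition at or above 60% at 9 µM, even if other replicates fall short; inactive = all replicates below 60% inhibition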
# GLD-1 TGE inh: GLD-1-TGE RNA interaction inhibition (C. elegans) | Q17339 | purified GLD-1 + fluorescein TGE RNA, fluorescence polarization | inhibition, % at 5.96 µM | actives 0.44% (n = 320,000);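 active = percent inhibition above a per-plate cutoff, the plate mean of test compounds plus 3 SD, cut at about 30% in these data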
# Bcl-xL primary: blocks human Bcl-xL binding to Bim BH3 peptide; Q07817; GST-Bcl-xL / FITC-Bim BH3 peptide fluorescence polarization; inhibition, % at 10.9 µM; actives 0.7% (n = 320,000);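 active = inhibition above the mean of all tested compounds plus 3 SD, cutoff set per campaign, cut at about 30% in these data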;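 note: inhibitors lower millipolarization by displacing the labeled peptide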
# Hits are given with their value; 0 = inactive; - = not tested or not shown. An excerpt weighted towards active compounds, which were near 1.3% of everything screened.
SMILES,MCL1-BIM inh,Keap1 Nrf2 FP,E coli Lon inh,C-LANA FP,GLD-1 TGE inh,Bcl-xL primary
Cc1ccc(-n2c(SC3CCOC3=O)nc3ccccc3c2=O)cc1 (stereo unspecified),0,-,-,-,0,31
NC(=O)/C(=C\c1ccco1)NC(=O)c1ccc(Br)o1,42,0,0,0,0,37
O=C(C1CCOCC1)N1CCCC(N2CCN(c3ccc(F)cc3)CC2)C1 (stereo unspecified),0,0,0,0,0,0
O=c1[nH]c(Nc2ccccc2Cl)cc2ccccc12,0,0,0,0,0,0
COc1ccc(CC(=O)Nc2nnc(SCC(=O)NCc3ccco3)s2)cc1OC,0,0,0,0,0,0
Cc1cccc(N=C2NC(=O)/C(=C3/C(=O)N(C)c4ccccc43)S2)c1C,0,0,0,0,0,50
CCCC(C)C(=O)Nc1ccc(Cl)cn1 (stereo unspecified),0,0,0,0,0,162
COc1ccc(C(=O)OCCCc2cc3ccccc3c(=O)o2)cc1,0,0,0,0,0,0
Cc1nc2ccc(C(=O)N(C)Cc3ccco3)cn2c1N(C)C(=O)CCc1ccccc1,-,-,0,-,-,-
Cc1coc(NC(=O)CSc2nc(-c3ccc(Cl)cc3)cc(C(F)(F)F)c2C#N)n1,40,0,0,0,0,45
Cc1cc(/C=C2\SC(=S)N(Cc3ccco3)C2=O)c(C)n1-c1ccccc1,0,0,0,0,32,0
CC(OC(=O)c1cnc2ccccc2n1)c1ccccc1Cl (stereo unspecified),0,0,0,0,0,0
CC12CCC(C(=O)NCc3ccc(F)cc3)(OC1=O)C2(C)C (stereo unspecified),0,0,0,0,0,0
Cc1ccc(C(=O)C(C)OC(=O)CCS(=O)(=O)c2ccc(C)cc2)cc1 (stereo unspecified),0,0,0,0,0,0
Clc1cccc(C2Nc3cccc4cccc(c34)N2)c1Cl,0,0,0,0,0,0
O=C(O)c1ccccc1NS(=O)(=O)c1ccc(N/N=C/c2ccc(O)c(O)c2)c([N+](=O)[O-])c1,-,0,0,80,-,-
C#CCN1C(=O)S/C(=C/C=C/c2ccc(N(C)C)cc2)C1=O,44,0,0,0,0,55
c1ccc(-c2nn3c(Cn4nnc5ccccc54)nnc3s2)nc1,48,0,0,0,0,38
COc1ccc2c3c(cccc13)OCC2=O,0,0,0,0,0,31
COC(=O)c1ccc(/C=N\N2CCN(Cc3ccc(C)cc3)CC2)cc1,0,0,142,0,0,0
CCOC(=O)C1CCN(Cc2ccc(OCc3ccccc3)c(OC)c2)CC1,0,0,0,0,0,0
COc1ccccc1C(=O)N/C(=C/c1ccco1)C(=O)Nc1cccc(C(=O)O)c1,0,0,0,0,0,31
CNCc1ccccc1Sc1cc(O)ccc1O,42,0,0,0,0,32
Cc1ccccc1-c1nc(NCCN(C)C)nc2ccsc12,-,-,0,-,-,-
Cc1cc(C)cc(C(O)c2ncc(-c3cccc(F)c3)[nH]2)c1 (stereo unspecified),-,-,0,-,-,-
SMILES,MCL1-BIM inh,Keap1 Nrf2 FP,E coli Lon inh,C-LANA FP,GLD-1 TGE inh,Bcl-xL primary
CN1/C(=C\C=C2/C(=O)Oc3ccccc3C2=O)C(C)(C)c2ccccc21,0,-,-,-,0,47
Cc1ccc(N(CC(=O)NC2CCCCC2)C(=O)CNC(=O)c2cccs2)cc1,0,0,0,0,0,0
O=C(COc1ccc(Br)cc1)NCCCNC(=O)c1ccncc1,0,0,0,0,0,0
Cc1cc(C(=O)OCC(=O)Nc2c(Cl)cccc2C(F)(F)F)c(C)o1,0,0,0,0,0,46
CCN(CC)C(=O)CN1CCC(n2c(C)nc3cc(C(F)(F)F)ccc32)CC1,0,0,0,0,0,31
COc1cccc(NCc2cc3c(C(C)(C)C)nn(-c4ccccc4)c3[nH]c2=O)c1,0,0,0,0,0,0
COC(=O)[C@@H]1CC[C@H](C)[C@@H](c2ccc(C)cc2)N1C(=O)c1ccc(/C=N/OCC[C@@H]2C=C[C@H](OC(C)=O)[C@@H](COC(C)=O)O2)cc1,0,-,-,-,0,0
O=C1c2ccc([N+](=O)[O-])cc2C(=O)N1c1ccc(Cl)cn1,0,0,0,0,0,0
Clc1ccccc1C1Nc2cccc3cccc(c23)N1,0,0,0,0,0,38
Cc1ccc(-n2c(N)c(C(=O)Nc3c(C)n(C)n(-c4ccccc4)c3=O)c3nc4ccccc4nc32)cc1C,61,-,-,-,0,57
COc1cc(C(c2c(C(=O)O)[nH]c3ccccc23)c2c(C(=O)O)[nH]c3ccccc23)ccc1OCc1ccccc1,68,0,0,0,0,0
O=C(N/N=C/c1ccc(Cl)cc1Cl)c1ccncc1,0,0,0,0,0,0
CCN1CCN(Cc2ccc(NC(=O)c3ccc(C)c(/C=C/c4cnc(Nc5cc(N6CCNCC6)nc(C)n5)cn4)c3)cc2C(F)(F)F)CC1,0,0,0,0,0,38
O=C(CCc1ccccc1)Nc1ccccc1[N+](=O)[O-],0,0,0,0,0,0
CCOC(=O)Cn1c(=O)oc2cc(S(=O)(=O)NCc3ccccn3)ccc21,0,0,26,0,0,0
COc1ccccc1C(=O)Nc1nnc(-c2ccccc2)s1,0,0,0,0,0,47
CC(NS(=O)(=O)OCC(Cl)(Cl)Cl)c1ccc(C(C)(C)C)cc1 (stereo unspecified),0,0,0,0,0,0
COc1ccc2c(c1O)C(=O)c1ccccc1C2=O,0,-,-,-,0,0
CCNC(=S)NC(=NCc1cccnc1)Nc1nc(C)cc(C)n1,46,0,0,0,0,38
COc1ccc(C(=O)c2sc3nc(-c4ccccc4)ccc3c2N)cc1,40,0,0,0,0,52
NS(=O)(=O)c1c(Sc2ccccc2C(=O)O)ccc2ccccc12,46,0,0,0,0,35
CN(C)CCNC(=O)c1sc2nc(-c3ccccc3)cc(C(F)(F)F)c2c1N,0,0,0,0,0,0
CC[C@H](C)/C=C/C1=CC2=C(Cl)C(=O)[C@@]3(C)OC(=O)C(C(=O)[C@H](C)[C@@H](C)O)=C3C2=CO1,0,0,0,0,0,32
CN(Cc1cnccn1)Cc1ccccc1OCC(O)CN1CCc2ccccc2C1 (stereo unspecified),0,0,0,0,0,0
Cc1cc(N2CCN(C(=O)c3ccco3)CC2)c2ccccc2n1,0,0,0,0,0,0
CC(C)C(NC(=O)/C(=C/c1ccco1)NC(=O)c1ccc(Br)o1)C(=O)O (stereo unspecified),45,0,0,0,0,35
C[C@H]1CN([C@@H](C)CO)C(=O)CCCn2nncc2CO[C@H]1CN(C)S(=O)(=O)c1ccc(Oc2ccccc2)cc1,-,-,0,-,-,-
CCOC(=O)C1(CCOc2ccccc2)CCN(Cc2ccc(OCC)c(CO)c2)CC1,0,0,0,0,0,0
CCOc1ccc(CCNC(=O)CSc2ncn[nH]2)cc1OCC,0,0,0,0,0,0
CN(C)CCCn1c(=O)n(CCc2ccccc2)c(=O)c2c3c(sc21)CCCCC3,0,0,0,0,0,56
